Screening results as filed in PubChem BioAssay.
Six1-Eya2 blk: qHTS Assay for Inhibitors of the Six1/Eya2 Interaction; AlphaScreen GST-Six1/His-Eya2 binding, biochemical; hits give low values; Homeobox protein SIX1 (Homo sapiens) + Protein phosphatase EYA2 (Homo sapiens), …; activity change, % (no concentration beside the values); hit rate 0.56% among 360,000; in the data active = activity change below about -65%; inconclusive = mostly about -30% to -63%
Target sequence (O00167 whole entry, looked up): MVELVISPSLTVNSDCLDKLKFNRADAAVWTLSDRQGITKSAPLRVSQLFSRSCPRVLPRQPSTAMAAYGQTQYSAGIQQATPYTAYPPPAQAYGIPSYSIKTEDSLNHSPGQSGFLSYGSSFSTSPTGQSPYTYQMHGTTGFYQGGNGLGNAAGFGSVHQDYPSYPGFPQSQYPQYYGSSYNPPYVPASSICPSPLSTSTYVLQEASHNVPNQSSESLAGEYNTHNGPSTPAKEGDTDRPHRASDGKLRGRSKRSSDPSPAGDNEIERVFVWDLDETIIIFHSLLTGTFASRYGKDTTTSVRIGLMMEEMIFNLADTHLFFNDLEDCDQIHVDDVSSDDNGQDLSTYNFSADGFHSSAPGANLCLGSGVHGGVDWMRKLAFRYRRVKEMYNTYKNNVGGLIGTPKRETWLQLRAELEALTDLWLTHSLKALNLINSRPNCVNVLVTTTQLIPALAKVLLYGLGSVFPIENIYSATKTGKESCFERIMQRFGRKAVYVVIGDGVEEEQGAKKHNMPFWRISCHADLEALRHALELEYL
Target sequence (Q15475 whole entry, looked up): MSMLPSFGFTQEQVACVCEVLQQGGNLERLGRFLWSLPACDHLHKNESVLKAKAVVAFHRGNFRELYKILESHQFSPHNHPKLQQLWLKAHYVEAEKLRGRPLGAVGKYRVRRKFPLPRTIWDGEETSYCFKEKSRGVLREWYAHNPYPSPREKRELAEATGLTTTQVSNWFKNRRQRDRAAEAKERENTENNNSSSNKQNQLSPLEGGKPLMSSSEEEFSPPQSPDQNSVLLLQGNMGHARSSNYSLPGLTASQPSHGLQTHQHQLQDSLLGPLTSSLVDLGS
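AlphaScreen with GST-Six1 and His-Eya2 (5X mix: 250 nM and 500 nM), glutathione donor and nickel acceptor beads; buffer 50 mM Tris pH 8.0, 300 mM NaCl, 1 mM TCEP; 1 h at 37 C in the dark.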
DT40 TDP1 no CPT: qHTS for Inhibitors of human tyrosyl-DNA phosphodiesterase 1 (TDP1): qHTS in cells in absence of CPT; DT40 Tdp1-/- hTDP1 cells, no CPT, ATP luminescence, 48 h; Potency, µM (titrated, usually from 46.2 µM), for inactives: at the highest dose activity change, negative = growth inhibition, usual class: inhibitors; hit rate 15% among 420,000; note: potency is the fitted concentration of half-maximal effect; nearly all actives have a fitted effect of over 55% in size
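Chicken DT40 Tdp1-/- cells stably complemented with human TDP1 were seeded at 400 cells/well with DMSO in place of 20 nM camptothecin. After compound pinning, cells grew at least 48 hr at 37 °C; viability read by CellTiter-Glo luminescence.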
IL1B secr inh: qHTS for Inhibitors of Inflammasome Signaling: IL-1-beta AlphaLISA Primary Screen; THP-1 LPS/ATP IL-1B secretion, AlphaLISA, 16 h; hits give low values; activity change, % at 57.5 µM; hit rate 4.7% among 360,000; in the data active = activity change below about -50%; inconclusive = mostly about -30% to -49%
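Secreted IL-1B measured by AlphaLISA bead assay after 16 h compound exposure of THP-1 cells; compounds (final up to 57.5 uM) added 1 h before LPS (250 ng/mL) and ATP (1.25 mM) stimulation; lower signal means less secretion.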
TDP1 block: qHTS Assay for Inhibitors of Tyrosyl-DNA Phosphodiesterase (TDP1); Tyrosyl-DNA phosphodiesterase 1 (Homo sapiens), Q9NUW8; recombinant TDP1, AlphaScreen DNA substrate cleavage; hit rate 0.28% among 350,000; Potency, µM (highest dose often 130 µM), inactives show at the top dose activity change, negative = inhibition, usual class: inhibitors; note: potency is the fitted concentration of half-maximal effect; nearly all actives have a fitted effect of over 40% in size
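Compounds were preincubated with Tdp1 (1 nM final) for 15 min at room temperature before substrate (15 nM final) started a 5 min reaction; beads (10 ug/ml final) were then added for 10 min before AlphaScreen detection.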
CtBP-E1A inh: qHTS Assay for Inhibitors of the CtBP/E1A Interaction. AlphaScreen GST-E1A/His-CtBP binding, 1536-well; hits give low values. activity change, % (no concentration beside the values). hit rate 0.49% among 340,000; in the data active = activity change below about -65%; inconclusive = mostly about -30% to -63%
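Steps: dispense buffer (Tris pH 8.0, NaCl 300 mM, TCEP 1 mM, BSA, Tween 20); add 5X protein mix (GST-E1A, His-CtBP, 125 nM each); pin 23 nL compound; 2 h at 37 °C, dark; add 5X beads (50 ug/mL); 1 h; read.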
DT40 TDP1 CPT: qHTS for Inhibitors of human tyrosyl-DNA phosphodiesterase 1 (TDP1): qHTS in cells in presence of CPT. chicken DT40 Tdp1-/-;hTDP1 cells + 20 nM CPT, ATP luminescence, 48 h. Potency, µM (series often up to 46.2 µM), inactives show at the highest dose activity change, negative = growth inhibition, actives largely listed as inhibitors. hit rate 12% among 420,000. AID 686979, 2013; note: potency is the fitted concentration of half-maximal effect; nearly all actives have a fitted effect of over 55% in size
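Cell growth measured by CellTiter-Glo luminescence after a minimum 48 h, 37 C compound exposure with 20 nM CPT in Tdp1-knockout DT40 cells stably expressing hTDP1, seeded 400/well; qHTS titration format.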
Numbers without * were called inactive. The list is not random: actives were taken first. Their share in the collection is about 18%. Unless noted, calls come from the whole dose curve; as a rule, active = well fitted curve in the direction sought with a large enough effect; inconclusive = small, poorly fitted or top-dose-only effect, or another doubt; inactive = no such curve, though single readings can be large; an effect the other way counts as inactive or inconclusive. % is set by controls: 0 for no effect and ±100 for the full control effect.

COc1cccc(NC(=O)CCC2CCN(C(=O)C3CC=CCC3)CC2)c1 (centres undefined) was read as Six1-Eya2 blk 5, DT40 TDP1 no CPT inconclusive, IL1B secr inh 9, TDP1 block 6%, CtBP-E1A inh -6 and DT40 TDP1 CPT inconclusive.
`O=C(Nc1cccc(/C=C/c2ccccn2)c1)c1ccc(-n2cncn2)c([N+](=O)[O-])c1` gave Six1-Eya2 blk -30, DT40 TDP1 no CPT 6.5µM*, IL1B secr inh -76*, CtBP-E1A inh 1 and DT40 TDP1 CPT 16µM*.
COc1cc(C2C(=O)N(C3CCCCC3)CC(=O)N2C2CCCC2)ccc1OC(C)C (centres undefined) was read as DT40 TDP1 no CPT -11%, TDP1 block 8% and DT40 TDP1 CPT -13%.
Screening Cc1nc(SCC(=O)Nc2sccc2C(N)=O)c2c(C)c(C)sc2n1 returned Six1-Eya2 blk -13, DT40 TDP1 no CPT inconclusive, IL1B secr inh 19, CtBP-E1A inh -7 and DT40 TDP1 CPT 21µM*.
COC(=O)c1ccc(NC(=O)Nc2ccc(F)cc2)cc1 was read as Six1-Eya2 blk -4, DT40 TDP1 no CPT 13µM*, IL1B secr inh inconclusive, TDP1 block 0%, CtBP-E1A inh 9 and DT40 TDP1 CPT 18µM*.
For CN(C)S(=O)(=O)c1ccc(N2CCCC2)c(C(=O)N2CCN(S(=O)(=O)c3ccccc3F)CC2)c1 the results were Six1-Eya2 blk 10, DT40 TDP1 no CPT -23%, IL1B secr inh -17, TDP1 block -8%, CtBP-E1A inh 3 and DT40 TDP1 CPT inconclusive.
Cc1ccc(NC(=O)CN(C(=O)N2CCN(C)CC2)S(=O)(=O)c2ccc(C)cc2)cc1 was read as Six1-Eya2 blk -2, DT40 TDP1 no CPT -5%, IL1B secr inh -14, CtBP-E1A inh 7 and DT40 TDP1 CPT -7%.
Nc1ccccc1Nc1cc(-c2cccc(Cl)c2)nn1-c1ccccc1 was read as Six1-Eya2 blk inconclusive, DT40 TDP1 no CPT inconclusive, IL1B secr inh inconclusive, TDP1 block 7%, CtBP-E1A inh 4 and DT40 TDP1 CPT inconclusive.
`O=[N+]([O-])c1ccc(CSc2ccc(S(=O)(=O)N3CCOCC3)cn2)cc1` gave Six1-Eya2 blk -21, DT40 TDP1 no CPT inconclusive, IL1B secr inh -64*, TDP1 block 3%, CtBP-E1A inh -3 and DT40 TDP1 CPT inconclusive.
COc1ccc(CN2C(=O)C(CC(=O)NCCN3CCOCC3)CC(C(=O)N3CCCCCC3)=C2C)cc1 (centres undefined) was read as Six1-Eya2 blk 26, DT40 TDP1 no CPT -3%, IL1B secr inh 15, CtBP-E1A inh 0 and DT40 TDP1 CPT 3%.
For O=C(c1ccc([N+](=O)[O-])cc1)N1CCN(c2ccc(Nc3ccccc3)nn2)CC1 the results were DT40 TDP1 no CPT inconclusive, TDP1 block 3% and DT40 TDP1 CPT inconclusive.
For CC(C)(C)CC(C)(C)NCC(O)COc1c(F)cc(Br)cc1F (centres undefined) the results were Six1-Eya2 blk 15, DT40 TDP1 no CPT 23µM*, IL1B secr inh inconclusive, TDP1 block 2%, CtBP-E1A inh -4 and DT40 TDP1 CPT inconclusive.
`CC(=O)Nc1cccc(-c2ccnc3c2CC(C(=O)Nc2cccnc2)O3)c1` (centres undefined) gave Six1-Eya2 blk 0, DT40 TDP1 no CPT inconclusive, IL1B secr inh 12, CtBP-E1A inh 20 and DT40 TDP1 CPT -32%.
Screening Cc1cc(Cl)c(OCCCN2CCCCC2)c(Br)c1 returned Six1-Eya2 blk 2, DT40 TDP1 no CPT inconclusive, IL1B secr inh -79*, TDP1 block -6%, CtBP-E1A inh 1 and DT40 TDP1 CPT -7%.
`Cc1cccc(NC(=O)CSCC(=O)Nc2ccc(S(=O)(=O)N3CCCCC3)cc2)c1` gave Six1-Eya2 blk -4, DT40 TDP1 no CPT -63%, IL1B secr inh 27, TDP1 block -2%, CtBP-E1A inh 3 and DT40 TDP1 CPT inconclusive.
For CC(Sc1nnc(CN2CCCC2)n1Cc1ccccc1)C(=O)Nc1ccc(F)cc1 (centres undefined) the results were Six1-Eya2 blk 3, DT40 TDP1 no CPT -9%, IL1B secr inh -7, TDP1 block 2%, CtBP-E1A inh 8 and DT40 TDP1 CPT -29%.
COc1ccccc1C1CC(=O)NC(C)=C1C(=O)OC(C)C (centres undefined) was read as Six1-Eya2 blk 0, DT40 TDP1 no CPT 13µM*, IL1B secr inh 15, TDP1 block 0%, CtBP-E1A inh 0 and DT40 TDP1 CPT inconclusive.
Screening COc1ccc(CCNC(=O)CC(C)S(=O)(=O)c2ccc3c(c2)NC(=O)CO3)cc1OC (centres undefined) returned Six1-Eya2 blk -2, DT40 TDP1 no CPT 24%, IL1B secr inh 9, TDP1 block 3%, CtBP-E1A inh 1 and DT40 TDP1 CPT -11%.
Screening Cn1nnnc1SCCNCc1ccccc1OCc1ccc(Cl)cc1 returned Six1-Eya2 blk -1, DT40 TDP1 no CPT 16µM*, IL1B secr inh -89*, TDP1 block 1%, CtBP-E1A inh 7 and DT40 TDP1 CPT inconclusive.
Screening CCOc1ccccc1C(=O)NCC(=O)Nc1ncccc1C returned Six1-Eya2 blk 9, DT40 TDP1 no CPT inconclusive, IL1B secr inh 7, CtBP-E1A inh 7 and DT40 TDP1 CPT -10%.
Cc1oc(-c2cccc(NC(=O)c3ccccn3)c2)nc1CNC(=O)C#Cc1ccccc1 was read as DT40 TDP1 no CPT 23µM* and DT40 TDP1 CPT inconclusive.
Screening O=C(Nc1ccc2nn(-c3ccccc3)nc2c1)c1cccs1 returned Six1-Eya2 blk -4, DT40 TDP1 no CPT -26%, IL1B secr inh -13, TDP1 block 7%, CtBP-E1A inh 6 and DT40 TDP1 CPT -16%.
`Cn1nnnc1SCCCNCc1ccccc1OCc1ccc(Cl)cc1` gave DT40 TDP1 no CPT 23µM*, TDP1 block 4% and DT40 TDP1 CPT 18µM*.
For Cc1ccc(C(=O)c2c3ccc([N+](=O)[O-])cc3[n+]([O-])n2CCCC(N)=O)cc1 the results were Six1-Eya2 blk -1, DT40 TDP1 no CPT inconclusive, IL1B secr inh -7, TDP1 block 3%, CtBP-E1A inh -7 and DT40 TDP1 CPT 5.8µM*.
`CCc1ccc(-n2nc3ccc(NC(=O)c4ccc(C#N)cc4F)cc3n2)cc1` gave TDP1 block -3%.
